This is a sample that favours compounds with a hit; in the whole collection about 7% have one here.
NR3A LBD binder: binders of NR3A ligand-binding domain, primary screen, biophysical, differential scanning fluorimetry, uHTS; actives 2.5% (n = 340,000); Tm shift relative to glycine control, % at 25 µM; NR3A LBD differential scanning fluorimetry, Tm shift; 0% = protein alone, 100% = glycine-bound protein;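 active = melting temperature shift of at least 10% of the positive control shift, at one fixed dose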
rCAG RNA binder: binders of r(CAG) RNA repeats, primary screen, biochemical, fluorescence; r(CAG) RNA repeat, TO-PRO-1 dye displacement fluorescence; AID 651821, 2012; actives 1.3% (n = 370,000); inhibition, % at 3 µM;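 active = inhibition above the plate cutoff, the mean of all test compounds on that plate plus 3 SD, cut at about 35% in these data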;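 also: 0% = DMSO alone and 100% = 100 µM mitoxantrone as full dye displacement; higher means more dye released from RNA so lower well fluorescence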
ADAM17 inh: ADAM17 inhibitors, primary screen, biochemical, QFRET; Disintegrin and metalloproteinase domain-containing protein 17 (Homo sapiens), P78536; recombinant ADAM17, EDANS/DABCYL FRET peptide cleavage; inhibition, % at 6.95 µM; actives 0.83% (n = 370,000);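 active = inhibition above the mean of compounds lying between control limits plus 3 SD, set per campaign, cut at about 8.5% in these data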;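 also: 0% = DMSO-only wells as the low control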
ADAM10 inh: human ADAM10 inhibitors, primary screen, biochemical, QFRET, HTS | actives 0.62% (n = 370,000) | inhibition, % at 7 µM | recombinant ADAM10, EDANS/DABCYL FRET peptide cleavage, 3 h | AID 720582, 2013 | Disintegrin and metalloproteinase domain-containing protein 10 (Homo sapiens), O14672;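 active = inhibition above a per-campaign cutoff equal to the mean of compounds falling between control-based bounds plus 3 SD, cut at about 20% in these data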;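 also: 0% = DMSO wells while the 100% control is not disclosed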
AHR activator: AHR activators, primary screen, cell-based, luminescence, luciferase reporter, human | actives 2.5% (n = 320,000) | AID 2796, 2010 | AHR-responsive luciferase reporter cells | activation, % at 5 µM | Aryl hydrocarbon receptor (Homo sapiens), P35869; in the data active = activation above about 47%;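 also: 0% = vehicle wells and 100% = reference agonist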
KLK7 zymogen act: proKLK7 zymogen activators, primary screen, biochemical, fluorescence intensity; actives 0.9% (n = 370,000); activation, % at 7 µM; purified proKLK7, EDANS-DABCYL substrate fluorescence; 100% is mature enzyme control, 0% vehicle; AID 652039, 2013;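 active = activation above the mean of all tested compounds plus 3 SD, computed per campaign excluding outliers beyond control limits, cut at about 13% in these data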
Target sequence (P49862 whole entry, looked up): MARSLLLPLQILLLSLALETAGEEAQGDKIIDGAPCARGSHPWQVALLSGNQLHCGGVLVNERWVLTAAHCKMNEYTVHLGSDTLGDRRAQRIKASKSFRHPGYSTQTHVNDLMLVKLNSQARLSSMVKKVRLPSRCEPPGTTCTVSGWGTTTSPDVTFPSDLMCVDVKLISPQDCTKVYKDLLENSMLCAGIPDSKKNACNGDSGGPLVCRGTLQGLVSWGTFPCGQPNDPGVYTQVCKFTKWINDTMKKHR
An asterisk follows results filed as active; i = inactive; · = not tested or not shown.

SMILES	NR3A LBD binder	rCAG RNA binder	ADAM17 inh	ADAM10 inh	AHR activator	KLK7 zymogen act
C[C@]12CCC(=O)C(O)=C1CC[C@@H]1[C@@H]2CC[C@]2(C)C(=O)CC[C@@H]12	12*	2	-2	6	-4	0
Fc1ccc(Cn2nnnc2CN2CCC(n3nnc4cc(C(F)(F)F)ccc43)CC2)cc1	-5	-3	-1	-10	0	0
CC(C)C(C(=O)NC(C)(C)C)N1C(=O)CN=C(c2ccccc2)c2ccccc21 (stereo not given)	·	3	3	9	·	0
O=c1c2ccccc2nc(-c2ccccc2)n1-c1ccccc1	1	-3	1	0	0	0
CC(C)(C)c1ccc(O)c(N=Cc2c(O)ccc3ccccc23)c1	1	6	3	12	64*	0
O=C(NCCN1CCC2(CC1)C(=O)NCN2c1ccccc1)c1cccs1	·	2	0	-2	·	0
O=c1c2ccccc2nc(/C=C/c2ccccc2O)n1-c1ccccc1O	·	11	-4	-15	47*	2
O=c1c2ccccc2nc(/C=C/c2ccccc2F)n1-c1ccccc1O	-2	20	2	0	22	0
CN1c2ccc([N+](=O)[O-])cc2CC2(C(=O)NC(=O)N(c3ccc(Br)cc3)C2=O)C1c1ccccc1 (stereo not given)	-6	12	4	10	76*	1
C=C(C=O)CC1CC(O)[C@]2(C)OC3CC4OC5C[C@]6(C)O[C@]7(C)CCC8OC9C[C@]%10(C)OC%11C(C)=CC(=O)OC%11CC%10OC9C[C@@H](C)C8OC7CC6O[C@]5(C)C/C=C\C4OC3CC2O1 (stereo not given in full)	·	·	-3	-4	·	·
O=C(c1cc(C(=O)NCc2ccc(Cl)cc2)c(=O)n(Cc2ccc(Cl)cc2)c1)c1cc(F)ccc1O	18*	6	-3	-4	14	0
Cc1cc(OCC(=O)NCc2ccncc2)c2c3c(c(=O)oc2c1)CCCC3	0	0	-23	-77	64*	0
COc1cccc(-c2sc3ccccc3c2-c2ccc(OCCN3CCOCC3)cc2)c1	15*	5	2	-2	0	-3
CC(C)CCNC(=O)c1c(N)n(Cc2ccc3c(c2)OCO3)c2nc3ccccc3nc12	32*	23	-9	-26	1	-1
CC(C)CNC(=O)c1c(N)n(Cc2ccco2)c2nc3ccccc3nc12	-9	28	-461	i	44	-4
O=c1c2ccccc2nc(-c2ccccc2)n1-c1ccccc1O	0	13	-3	5	63*	0
CC(C)CNC(=O)c1c(N)n(Cc2ccc3c(c2)OCO3)c2nc3ccccc3nc12	22*	3	-30	-90	21	-3
COCCNC(=O)c1c(N)n(CCC(C)C)c2nc3ccccc3nc12	-7	3	-421	i	12	-48
C=C1[C@@H](C)C2[C@H](Cc3ccccc3)NC(=O)[C@]23[C@H](OC(C)=O)/C=C/[C@@](C)(O)C(=O)[C@@H](C)C/C=C/[C@H]3[C@@H]1O (stereo not given in full)	·	-1	0	-1	·	1
O=c1c2ccccc2nc(-c2ccccc2)n1-n1cccc1	11*	0	-2	-13	74*	1
OCCNc1c2c(nc3ccccc13)CCCC2	12*	3	-3	-1	9	0
FC(F)(F)c1ccc2c(c1)ncn2C1CCN(Cc2nnnn2C2CCCCC2)CC1	-4	-9	-1	-2	56*	1
C=CCNC(=S)Nc1ccc(OC(=O)Nc2ccc(Cl)c(Cl)c2)cc1	21*	3	-2	0	·	0
CC(C)CCn1c(N)c(C(=O)NCc2cccs2)c2nc3ccccc3nc21	18*	·	·	·	5	·

High-throughput results as filed in PubChem BioAssay.
